Drawing on PubChem BioAssay, this text covers composite z-score and z-score for six compounds.

Active and inactive are the calls of the source.

Test [1] concerns Plasmodium falciparum Sir2 (PF13_0152, Sir2A). As to the kind of experiment: pfSir2 binders on small-molecule microarrays, primary screen, biochemical, small-molecule microarray, 635 nm fluorescence (AID 1098).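 Also: score merges spot fluorescence intensity with its signal-to-noise ratio.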 The conditions noted are these: small-molecule microarray binding, fluorescence 635 nm; higher = more signal.
A short description of test [2]: small-molecule microarray binders of probe aDKK1, primary screen, biochemical, biotinylated probe, 635/667 nm fluorescence (AID 1099).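 Also: score merges 667nm spot fluorescence with signal to noise across triplicate slides.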 The conditions noted are these: higher = more signal.
Test [3] is described as follows: small-molecule microarray binders of probe aCHRDL2, primary screen, biochemical, biotinylated probe, 635/667 nm fluorescence (AID 1100). The conditions noted are these: higher = more signal.
Test [4] can be described thus: splicing luciferase reporter signal modulators, primary screen, spliceosome inhibition project, cell-based, HEK293, splice +/- reporter (AID 1101).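 Also: HEK293 cells carrying a splicing-competent luciferase reporter gene; test concentration not given here.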 The conditions noted are these: luminescence, 24 h, higher = more signal, called active from +8 up or from −8 down. Background: In a reporter assay the amount or activity of a reporter protein is the signal.
Test [5] deals with Fibroblast growth factor 10 (Homo sapiens) (UniProt O15520). As to the kind of experiment: FGF10 binders on small-molecule microarrays, primary screen, biochemical, small-molecule microarray, 635 nm fluorescence (AID 1102). The conditions noted are these: FGF10 binding, fluorescence 635 nm, higher = more signal.
Chain of Fibroblast growth factor 10 (Homo sapiens) (O15520 whole entry, looked up): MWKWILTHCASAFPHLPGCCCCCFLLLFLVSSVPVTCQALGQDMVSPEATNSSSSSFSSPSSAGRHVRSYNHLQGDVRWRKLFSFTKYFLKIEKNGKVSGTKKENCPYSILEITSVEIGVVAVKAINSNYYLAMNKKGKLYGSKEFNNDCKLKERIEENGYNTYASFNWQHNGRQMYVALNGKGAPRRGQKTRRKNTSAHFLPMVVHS
Test [6] has as its system glycogen synthase kinase-3 (GSK3A per assay name; protocol says GSK3B). In words: GSK3 binders on small-molecule microarrays, primary screen, biochemical, small-molecule microarray, 635 nm fluorescence, GSK3A (AID 1103). Also: the record names both GSK3A and GSK3B. The conditions noted are these: small-molecule microarray binding, fluorescence 635 nm; higher = more signal.
For test [7], the target named is Epidermal growth factor receptor (Homo sapiens) (UniProt P00533). In words: EGFR binders on small-molecule microarrays, primary screen, biochemical, small-molecule microarray, 635 nm fluorescence (AID 1104).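 Also: score merges 667 nm emission intensity with spot signal to noise over triplicate slides.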 The conditions noted are these: EGFR binding, higher = more signal.
Chain of Epidermal growth factor receptor (Homo sapiens) (P00533 whole entry, looked up): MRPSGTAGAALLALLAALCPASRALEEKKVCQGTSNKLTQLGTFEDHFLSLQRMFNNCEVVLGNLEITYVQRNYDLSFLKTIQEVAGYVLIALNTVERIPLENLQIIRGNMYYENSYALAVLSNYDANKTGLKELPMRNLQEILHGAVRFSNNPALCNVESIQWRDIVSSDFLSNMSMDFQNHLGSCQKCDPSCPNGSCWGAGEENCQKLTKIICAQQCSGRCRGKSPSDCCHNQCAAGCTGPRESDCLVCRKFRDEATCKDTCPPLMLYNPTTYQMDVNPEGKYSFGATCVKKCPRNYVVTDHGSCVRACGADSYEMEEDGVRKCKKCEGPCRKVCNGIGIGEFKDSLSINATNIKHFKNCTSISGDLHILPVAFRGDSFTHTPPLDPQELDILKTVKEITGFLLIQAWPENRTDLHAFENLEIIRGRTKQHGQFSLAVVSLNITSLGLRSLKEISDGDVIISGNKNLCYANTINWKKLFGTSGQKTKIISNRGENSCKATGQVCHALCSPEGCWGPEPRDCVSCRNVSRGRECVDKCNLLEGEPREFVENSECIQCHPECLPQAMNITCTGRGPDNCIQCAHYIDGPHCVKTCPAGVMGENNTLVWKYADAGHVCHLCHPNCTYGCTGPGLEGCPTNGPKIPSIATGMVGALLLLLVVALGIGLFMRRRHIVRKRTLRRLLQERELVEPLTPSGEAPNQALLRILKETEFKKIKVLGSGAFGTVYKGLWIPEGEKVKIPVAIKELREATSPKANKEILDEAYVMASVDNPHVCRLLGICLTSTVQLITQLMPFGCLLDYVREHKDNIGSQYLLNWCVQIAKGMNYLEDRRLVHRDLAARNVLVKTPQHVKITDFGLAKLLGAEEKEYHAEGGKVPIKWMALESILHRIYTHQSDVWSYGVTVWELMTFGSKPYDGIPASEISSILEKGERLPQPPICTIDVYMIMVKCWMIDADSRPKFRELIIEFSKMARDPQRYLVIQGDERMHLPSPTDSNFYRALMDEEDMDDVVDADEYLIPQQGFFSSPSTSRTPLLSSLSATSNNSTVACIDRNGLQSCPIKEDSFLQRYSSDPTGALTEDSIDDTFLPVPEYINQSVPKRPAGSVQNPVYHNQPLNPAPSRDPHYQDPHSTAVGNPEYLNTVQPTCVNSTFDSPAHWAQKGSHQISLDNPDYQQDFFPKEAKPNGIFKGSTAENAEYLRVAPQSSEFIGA
Test [8] concerns the target Follistatin-related protein 3 (Homo sapiens) (UniProt O95633). As to the kind of experiment: FSTL3 binders on small-molecule microarrays, primary screen, biochemical, small-molecule microarray, 635 nm fluorescence (AID 1105).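 Also: score merges emission near 667 nm and signal to noise per printed spot across three slides.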 The conditions noted are these: FSTL3 binding, higher = more signal.
Test [9] concerns the target Dickkopf-related protein 1 (Homo sapiens) (UniProt O94907). As to the kind of experiment: DKK1 binders on small-molecule microarrays, primary screen, biochemical, small-molecule microarray, 635 nm fluorescence scan (AID 1106).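 Also: score merges emission near 667 nm with signal to noise over three replicate slides.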 The conditions noted are these: DKK1 binding, higher = more signal.
For test [10], the system named is Inhibin beta A chain (activin A). In words: INHBA (activin A) binders on microarrays, primary screen, biochemical, small-molecule microarray, 635 nm fluorescence scan (AID 1107).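 Also: mouse activin A protein probed at 4.33 µg/mL on printed slides; score merges bound-protein fluorescence near 667 nm with spot signal-to-noise.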 The conditions noted are these: small-molecule microarray binding, higher = more signal.
For test [11], the system named is Human papillomavirus type 1a protein E7 (residues 44-93). As to the kind of experiment: HPV1a E7 fragment binders on microarrays, primary screen, biochemical, small-molecule microarray, residues 44-93, 635 nm fluorescence (AID 1108).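 Also: E7 fragment applied at 1 µg/mL in TBST for 1 h at 4 C; score combines spot fluorescence with its signal to noise ratio.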 The conditions noted are these: small-molecule microarray binding, fluorescence 635 nm; higher = more signal.
Test [12] in a line: modulators of HCV replicon luciferase signal, primary screen, HCV replication inhibitor project, Huh7 cells, luciferase reporter (AID 1109).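 Also: huh7 hepatoma cells harbouring a luciferase neomycin HCV replicon reporter; luciferase luminescence as measure of HCV replicon replication; test concentration not given here.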 The conditions noted are these: 48 h, higher = more signal.
Test [13] has as its target Left-right determination factor 2 (Homo sapiens) (UniProt O00292). In words: LEFTY2 binders on small-molecule microarrays, primary screen, biochemical, small-molecule microarray, 635 nm fluorescence scan (AID 1110). The conditions noted are these: LEFTY2 binding, higher = more signal.
The target in test [14] is Calmodulin-1 (Homo sapiens) (UniProt P0DP23). In words: CALM1 binders on microarrays, EGTA buffer, profiling panel, biochemical, small-molecule microarray, Cy5-labelled CALM1 (AID 1111).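 Also: labelled calmodulin applied in Tris saline Tween buffer holding calcium plus EGTA and DTT.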 The conditions noted are these: Cy5-CALM1 binding fluorescence, higher = more signal.
The target is the same in test [15]. In words: calcium-bound CALM1 binders on microarrays, profiling panel, artefact control for SMM control-protein annotation, biochemical, small-molecule microarray, Cy5-labelled CALM1, plus calcium (AID 1112).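 Also: score merges spot fluorescence with signal to noise from triplicate slides.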 The conditions noted are these: Cy5-CALM1 binding fluorescence, higher = more signal.
Test [16] in a line: small-molecule microarray binders of probe aWnt5a, primary screen, biochemical, biotinylated probe, 635/667 nm fluorescence (AID 1113).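 Also: score merges 667 nm fluorescence intensity with signal-to-noise per printed feature.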 The conditions noted are these: higher = more signal.
A short description of test [17]: small-molecule microarray binders of probe aShh, primary screen, biochemical, biotinylated probe, 635/667 nm fluorescence (AID 1114).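 Also: probe is biotin-labelled aShh protein from a stem cell growth factor screen; measures binding of labelled protein to compounds printed on the slide; score merges feature fluorescence at 667 nm with signal-to-noise.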 The conditions noted are these: higher = more signal.
Test [18] can be described thus: small-molecule microarray binders of probe aNog, primary screen, biochemical, biotinylated probe, 635/667 nm fluorescence (AID 1115).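 Also: probe is biotinylated aNog protein used at 0.15 µg/mL for 1 h at 4 C; z-score combines 667 nm fluorescence of each spot with its signal to noise.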 The conditions noted are these: higher = more signal.
Test [19] concerns the target Torsin-1A-interacting protein 1 (Homo sapiens) (UniProt Q5JTV8). In words: LAP1 binders from COS7 cell lysate, primary screen, small-molecule microarray, 635/667 nm fluorescence (AID 1116). The conditions noted are these: COS7-hLAP1 lysate binding, 635 nm fluorescence, higher = more signal.
Test [20] concerns the target Alpha-bungarotoxin (Bungarus multicinctus) (UniProt P60615). In words: alpha-bungarotoxin binders on microarray, profiling panel, artefact control for SMM control protein annotation, biochemical, small-molecule microarray, Alexa647 label, 635/667 nm fluorescence (AID 1117). The conditions noted are these: alpha-BTX-A647 binding fluorescence, higher = more signal.

Chain of Dickkopf-related protein 1 (Homo sapiens) (O94907 whole entry, looked up): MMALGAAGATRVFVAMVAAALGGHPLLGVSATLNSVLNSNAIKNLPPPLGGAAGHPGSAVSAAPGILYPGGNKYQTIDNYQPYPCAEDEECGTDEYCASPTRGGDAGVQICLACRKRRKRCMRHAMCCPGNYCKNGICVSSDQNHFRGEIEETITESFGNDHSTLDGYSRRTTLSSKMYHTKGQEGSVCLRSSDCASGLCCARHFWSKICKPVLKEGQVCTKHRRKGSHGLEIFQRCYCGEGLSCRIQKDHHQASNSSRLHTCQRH
Chain of Left-right determination factor 2 (Homo sapiens) (O00292 whole entry, looked up): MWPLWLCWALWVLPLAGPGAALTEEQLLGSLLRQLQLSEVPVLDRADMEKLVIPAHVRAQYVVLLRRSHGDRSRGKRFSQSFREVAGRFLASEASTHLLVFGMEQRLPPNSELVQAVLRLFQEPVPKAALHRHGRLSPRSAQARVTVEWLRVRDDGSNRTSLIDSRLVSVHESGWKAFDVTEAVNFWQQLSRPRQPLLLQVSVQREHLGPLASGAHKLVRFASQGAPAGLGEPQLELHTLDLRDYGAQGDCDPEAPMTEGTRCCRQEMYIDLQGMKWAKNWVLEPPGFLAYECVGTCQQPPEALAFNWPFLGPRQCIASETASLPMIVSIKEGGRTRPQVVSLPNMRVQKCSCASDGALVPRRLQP
Chain of Torsin-1A-interacting protein 1 (Homo sapiens) (Q5JTV8 whole entry, looked up): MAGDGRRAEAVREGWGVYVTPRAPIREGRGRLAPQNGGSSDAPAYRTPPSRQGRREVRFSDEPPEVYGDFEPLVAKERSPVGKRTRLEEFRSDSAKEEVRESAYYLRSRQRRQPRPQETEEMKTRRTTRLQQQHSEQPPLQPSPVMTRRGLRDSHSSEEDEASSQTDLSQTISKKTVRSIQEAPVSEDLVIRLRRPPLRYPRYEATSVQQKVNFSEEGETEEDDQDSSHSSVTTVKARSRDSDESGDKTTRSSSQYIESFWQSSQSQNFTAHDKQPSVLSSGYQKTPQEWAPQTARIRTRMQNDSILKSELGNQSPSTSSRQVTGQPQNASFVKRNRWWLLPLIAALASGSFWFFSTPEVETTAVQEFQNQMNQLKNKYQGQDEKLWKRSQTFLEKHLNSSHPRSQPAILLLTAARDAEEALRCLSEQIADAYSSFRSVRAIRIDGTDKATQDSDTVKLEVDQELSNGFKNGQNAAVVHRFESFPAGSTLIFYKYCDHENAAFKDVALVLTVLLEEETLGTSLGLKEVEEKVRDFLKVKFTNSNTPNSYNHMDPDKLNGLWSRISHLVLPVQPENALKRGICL
Chain of Alpha-bungarotoxin (Bungarus multicinctus) (P60615 whole entry, looked up): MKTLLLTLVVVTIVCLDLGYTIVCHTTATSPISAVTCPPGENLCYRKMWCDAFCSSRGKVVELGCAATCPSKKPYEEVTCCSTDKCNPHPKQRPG
Chain of Follistatin-related protein 3 (Homo sapiens) (O95633 whole entry, looked up): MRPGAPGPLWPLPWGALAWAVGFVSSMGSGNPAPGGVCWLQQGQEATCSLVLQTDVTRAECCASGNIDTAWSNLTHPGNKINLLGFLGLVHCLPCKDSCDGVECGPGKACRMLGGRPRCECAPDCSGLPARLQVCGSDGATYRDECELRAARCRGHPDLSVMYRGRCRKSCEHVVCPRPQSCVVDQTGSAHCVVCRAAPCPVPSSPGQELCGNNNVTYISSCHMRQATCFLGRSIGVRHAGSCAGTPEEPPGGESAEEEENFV

For the compound `C=CCNC(=O)[C@H]1[C@@H]2C(=O)O[C@@H](c3ccccc3)[C@@H](c3ccccc3)N2[C@@H](c2ccc(OCCO)cc2)[C@]12C(=O)Nc1ccc(C#Cc3ccc(OC)cc3)cc12`, the composite z-score in test [1] came out at 1.34; in [2], 0.626; in [3], 0.632; in [5] it was 1.23; in test [6], 1.33; in test [7] it was 0.486. In addition, the composite z-score in [8] was 1.17; in [9] it was 0.736; in test [10] it was -0.274; in [11], 1.02; in [13], 0.699; in test [14], 0.573. The composite z-score in test [15] was 0.787; in [16], 0.104; in test [17], 0.465; in test [18] it was -0.403; in test [19], 1.1; in test [20] it was 1.71. Moreover, the z-score in test [4] is -0.258 (inactive); in test [12], -2.18.
In the case of `O=C(O)C1=CC[C@H]2C(=O)N(c3ccccc3)C(=O)[C@@H]12`, the composite z-score turned out to be 0.767 in test [1]; 0.45 in test [2]; 0.682 in test [3]; 0.855 in test [5]; 1.04 in [6]; 0.325 in [7]. The composite z-score was 1.11 in [8]; 0.0793 in test [9]; 1.23 in [10]; 1.37 in test [11]; 0.412 in test [13]; 0.661 in test [14]. Also, the composite z-score was -0.388 in test [15]; 0.155 in test [16]; 0.369 in test [17]; 0.883 in test [18]; 0.769 in [19]; 0.955 in [20]. Besides, the z-score in [4] was 0.727 (inactive); in test [12], 0.49.
`C=C(C(=O)CC[C@@H](OC(=O)c1ccccc1-c1ccccc1C(=O)O)c1cccc(OCCO)c1)C(C)C`: the composite z-score in [1] was 0.679; in test [2] it was -0.318; in test [3], -0.393; in [5] it was 1.56; in test [6], 0.133; in test [7], -0.143. For the same compound, the composite z-score in test [8] is 0.441; in [9] it was 0.907; in [10], 1.06; in [11], -0.635; in [13], 0.706; in test [14], -0.367. In addition, the composite z-score was -0.692 in test [15]; -0.129 in test [16]; -0.0396 in test [17]; -0.248 in [18]; 3.26 in test [19]; -0.11 in [20]. For the same compound, the z-score in test [4] is 0.436 (inactive); in test [12] it was -3.06.
With `COC(=O)[C@@]1(Cc2ccc(F)cc2)[C@H]2c3cc(C(=O)N(C)C)n(Cc4ccc(C(F)(F)F)nc4)c3C[C@H]2CN1C(=O)c1ccccc1`, the composite z-score was 1.12 in test [1]; -0.154 in test [2]; -0.252 in [3]; 0.776 in test [5]; 1.36 in test [6]; 0.389 in test [7]. Also, the composite z-score was found to be 1.42 in [8]; 0.638 in test [9]; 0.876 in [10]; 1.38 in test [11]; 0.22 in test [13]; 2.27 in [14]. For the same compound, the composite z-score in [15] is 0.789; in [16], 0.15; in test [17] it was 0.25; in [18], -0.235; in [19], 0.0971; in test [20], 0.922. Also, the results for the z-score in [4] and in test [12] were -0.622 (inactive) and -2.42, respectively.
Consider `Cc1ccc(S[C@]2(C(=O)NC(C)C)CC(=O)N(Cc3ccccc3)[C@@H]2c2ccc(CO)cc2)cc1`, for which the composite z-score is 0.0089 in [1]; 0.108 in test [2]; 0.915 in test [3]; -1.18 in [5]; -1.34 in [6]; -1.01 in test [7]. Also, the composite z-score was -0.363 in test [8]; -1.51 in test [9]; 0.159 in test [10]; -0.905 in test [11]; -1.82 in test [13]; -0.0379 in test [14]. The composite z-score was 0.175 in test [15]; -0.124 in [16]; -0.2 in [17]; 0.0258 in test [18]; -0.142 in [19]; 0.329 in test [20]. Further, the results for the z-score in test [4] and in [12] were -0.538 (inactive) and -1.36, respectively.
With `Cc1ccc(S[C@]2(C(=O)NC(C)C)CC(=O)N(Cc3ccccc3)[C@@H]2c2ccc(CO)cc2I)cc1`, the composite z-score in test [1] was 0.984; in test [2], 0.498; in [3] it was 1.27; in [5], -0.284; in [6] it was -0.683; in [7], -1.27. In addition, the composite z-score was -0.911 in test [8]; -2.57 in [9]; 1.01 in test [10]; -0.0832 in test [11]; -1.13 in test [13]; 0.129 in test [14]. The composite z-score is 0.454 in [15]; -0.172 in [16]; 0.0711 in test [17]; 0.813 in test [18]; -0.426 in test [19]; -0.684 in test [20]. Further, the values for the z-score in test [4] and in test [12] were -0.328 (inactive) and -1.78, respectively.
